Data published in PubChem BioAssay (Tox21).
“And” between values parts separate entries of the source, which are not always exact repeats. Identical values can stand only once. Results filed as inconclusive are left out. Some compounds were tested as several samples or in several runs, with calls that do not always agree. The source made the active and inactive calls. Unless noted, calls come from the whole dose curve; as a rule, active = well fitted curve in the direction sought with a large enough effect in the repeat runs; inconclusive = weak or mixed curves; inactive = no such curve, though single readings can be large; an effect the other way counts as inactive or inconclusive.

Assays:
[1] = biological target: Retinoic acid receptor RXR-alpha (Homo sapiens) (UniProt P19793); test: qHTS assay to identify small molecule agonists of the RXR signaling pathway (AID 1159527; calls by dose curve; note: nearly all actives have a fitted effect of over 35% in size; note: potency is the fitted concentration of half-maximal effect)
Procedure, shortened: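 Compounds in DMSO were added to RXR-alpha-UAS-bla HEK 293T cells kept in 2% charcoal-stripped serum, and incubated 16 hr at 37 C with 5% CO2. Reporter signal came from a 2 hr B/G FRET substrate step.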

[2] = qHTS assay to identify small molecule agonists of the RXR signaling pathway - cell viability counter screen (AID 1159529); note: nearly all actives have a fitted effect of over 50% in size; note: potency is the fitted concentration of half-maximal effect
Procedure, shortened: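 Counter screen: CellTiter-Glo luminescence. Cells: RXR-alpha-UAS-bla HEK 293T. Medium: 2% charcoal-stripped FBS. Treatment: 16 h, 37 C. Reagent incubation: 30 min, RT.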

[3] = qHTS assay to identify small molecule antagonists of the retinoid acid receptor (RAR) signaling pathway - cell viability counter screen (AID 1159551); note: nearly all actives have a fitted effect of over 35% in size
Procedure, shortened: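 Seed C3RL4 cells; next day add compound, then retinol to 1 uM final; incubate 6 h at 37 C; add CellTiter-Glo; read luminescence after 30 min at RT.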

[4] = qHTS assay to identify small molecule antagonists of the retinoic acid receptor (RAR) signaling pathway (AID 1159552; note: nearly all actives have a fitted effect of over 50% in size)
Procedure, shortened: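 Antagonism of retinol-induced RARE reporter activity was measured in C3RL4 cells. Exposure to compounds and 1 uM final retinol lasted 6 hr at 37 C, with luminescence as endpoint.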

[5] = qHTS assay to identify small molecule agonists of the retinoic acid receptor (RAR) signaling pathway (AID 1159553); conditions: C3RL4 RARE luciferase reporter, agonist, 6 h; activation: at 73.3 µM (top of the series) unless noted; note: potency is the fitted concentration of half-maximal effect
Procedure, shortened: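 Activation of retinol signaling was monitored via a RARE luciferase reporter in C3RL4 cells. After 6 hr compound treatment at 37 C, detection reagent was added for 30 min at room temperature before luminescence reading.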

[6] = qHTS assay to identify small molecule antagonists of the estrogen related receptor (ERR) signaling pathway from Tox21 library - cell viability counter screen (AID 1224834); note: nearly all actives have a fitted effect of over 30% in size; note: potency is the fitted concentration of half-maximal effect
Procedure, shortened: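 CellTiter-Fluor fluorescence measured; ERR cells; 17.5 h compound incubation at 37 C; 30 min reagent step.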

[7] = biological target: Luciferin 4-monooxygenase (Photinus pyralis) (UniProt P08659); test: qHTS assay to identify small molecule inhibitors of firefly luciferase (AID 1224835); note: nearly all actives have a fitted effect of over 25% in size; note: potency is the fitted concentration of half-maximal effect
Procedure, shortened: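 Inhibition of purified Photinus luciferase is measured by luminescence. Substrate levels (D-luciferin, ATP) sit at their KM values. Each compound is tested in a concentration series.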

[8] = qHTS assay to identify small molecule agonists of the constitutive androstane receptor (CAR) signaling pathway - cell viability counter screen (AID 1224836); note: nearly all actives have a fitted effect of over 45% in size
Procedure, shortened: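 Double-stable HepG2 hepatoma cells (hCAR plus CYP2B6-2.2kb) are treated for 23 h at 37 C with test compounds in 15-point concentration series. PK11195 at 0.75 uM final is co-added. Cell viability is quantified by CellTiter-Fluor.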

[9] = qHTS assay to identify small molecule antagonists of the estrogen related receptor (ERR) signaling pathway - cell viability counter screen (AID 1224818);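 note: viability measured after 17.5 h of compound exposure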
Procedure, shortened: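 In the same ERR cell assay, compound-treated wells (17.5 h, 37 C) were multiplexed with a fluorogenic viability reagent, CellTiter-Fluor, read after 30 min to flag cytotoxic substances.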

[10] = qHTS assay to identify small molecule antagonists of the estrogen related receptor signaling pathway with the pleiotropic PPARgamma coactivator (PGC) cell viability counter screen (AID 1224822)
Procedure, shortened: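 Compounds in DMSO, with positive and negative controls, were applied to PGC/ERR cells (2,000/well) and left 17.5 h at 37 C before CellTiter-Fluor detection.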

Measured: Potency

Luciferin 4-monooxygenase (Photinus pyralis), sequence (P08659 whole entry, looked up): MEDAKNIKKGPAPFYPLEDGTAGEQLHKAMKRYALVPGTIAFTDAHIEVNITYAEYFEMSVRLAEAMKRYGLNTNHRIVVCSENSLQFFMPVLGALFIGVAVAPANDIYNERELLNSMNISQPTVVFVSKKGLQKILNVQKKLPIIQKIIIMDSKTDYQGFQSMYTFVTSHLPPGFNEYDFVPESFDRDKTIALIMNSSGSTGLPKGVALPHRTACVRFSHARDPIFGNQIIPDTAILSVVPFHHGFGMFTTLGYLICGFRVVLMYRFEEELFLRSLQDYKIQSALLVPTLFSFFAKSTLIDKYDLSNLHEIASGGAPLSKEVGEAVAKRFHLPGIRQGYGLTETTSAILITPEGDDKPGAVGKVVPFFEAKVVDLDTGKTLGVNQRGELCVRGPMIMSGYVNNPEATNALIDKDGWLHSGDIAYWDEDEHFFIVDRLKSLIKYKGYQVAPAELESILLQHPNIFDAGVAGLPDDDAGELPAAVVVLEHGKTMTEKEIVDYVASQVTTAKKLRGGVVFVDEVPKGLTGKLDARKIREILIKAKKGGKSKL
Retinoic acid receptor RXR-alpha (Homo sapiens), sequence (P19793 whole entry, looked up): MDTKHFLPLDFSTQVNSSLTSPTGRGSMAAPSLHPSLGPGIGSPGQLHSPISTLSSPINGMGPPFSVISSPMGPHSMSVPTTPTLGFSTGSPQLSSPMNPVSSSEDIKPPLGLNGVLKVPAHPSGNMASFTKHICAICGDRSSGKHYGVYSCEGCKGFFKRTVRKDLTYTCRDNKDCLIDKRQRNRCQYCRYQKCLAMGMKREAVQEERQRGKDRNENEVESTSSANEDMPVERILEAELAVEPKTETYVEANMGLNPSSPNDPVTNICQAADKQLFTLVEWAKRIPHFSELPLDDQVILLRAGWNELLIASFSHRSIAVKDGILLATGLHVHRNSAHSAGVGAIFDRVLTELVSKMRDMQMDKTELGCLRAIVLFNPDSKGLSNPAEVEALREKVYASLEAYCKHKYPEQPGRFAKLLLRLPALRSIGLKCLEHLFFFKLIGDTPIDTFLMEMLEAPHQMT

CC(Br)C(=O)O (stereo unspecified)
not listed: [9] | [10]
inactive: all other assays above

CC(C#N)CCC#N (stereo unspecified)
not listed: [5] | [9] | [10]
inactive: all other assays above

Cc1ccc(N)cc1Cl
inactive and 56.4 µM (active): [7]
not listed: [5] | [9] | [10]
inactive: all other assays above

O=c1[nH]c(=O)[nH]c(=O)[nH]1
not listed: [4] | [9] | [10]
inactive: all other assays above

C#CC(C)(C)NC(=O)c1cc(Cl)cc(Cl)c1
not listed: [5] | [9] | [10]
inactive: all other assays above

CCCCOC(=O)c1ccccc1C(=O)OCCCC
not listed: [9] | [10]
inactive: all other assays above

C#CCN(C)[C@H](C)Cc1ccccc1
not listed: [4] | [9] | [10]
inactive: all other assays above

CC(C)C1(C)N=C(c2nc3ccccc3cc2C(=O)O)NC1=O (stereo unspecified)
not listed: [5] | [9] | [10]
inactive: all other assays above

O=c1[nH]c2ccccc2c(=O)o1
not listed: [5] | [9] | [10]
inactive: all other assays above

CN(C)CCO
not listed: [4] | [9] | [10]
inactive: all other assays above

CC(C)C#N
9.26 µM (active) and inactive: [1]
not listed: [4] | [9] | [10]
inactive: all other assays above

BrCCBr
not listed: [9] | [10]
inactive: all other assays above

CC(C)OC(=O)Nc1ccccc1
active: [7] 40 µM and 35.6 µM
not listed: [5] | [9] | [10]
inactive: all other assays above

[O-][Cl+2]([O-])O
not listed: [4] | [9] | [10]
inactive: all other assays above

CC(C)(Cl)Cl
not listed: [4] | [9] | [10]
inactive: all other assays above

Clc1ccc(Cl)cc1
not listed: [9] | [10]
inactive: all other assays above

CCCCCCCCCl
not listed: [5] | [9] | [10]
inactive: all other assays above

O=NN1CCCC1
inactive: [1] | [2] | [3] | [4]
45.3 µM (active) and inactive: [6]
83.4 µM (active) and inactive: [7]

Nc1ccccc1C(=O)O
not listed: [9] | [10]
inactive: all other assays above

C1CC2OC2CC1C1CO1 (stereo unspecified)
not listed: [4] | [9] | [10]
inactive: all other assays above

CCOP(=S)(OCC)SCCSCC
not listed: [5] | [9] | [10]
inactive: all other assays above

COP(N)(=O)SC (stereo unspecified)
not listed: [5] | [9] | [10]
inactive: all other assays above

O=c1n(Cl)c(=O)n(Cl)c(=O)n1Cl
not listed: [9] | [10]
inactive: all other assays above

NCC(O)c1ccc(O)cc1 (stereo unspecified)
not listed: [4]
inactive: all other assays above

CNC(=O)Oc1ccccc1OC(C)C
not listed: [5] | [9] | [10]
inactive: all other assays above

CN=C=S
not listed: [4] | [9] | [10]
inactive: all other assays above

Clc1cccc(Cl)c1Cl
not listed: [5] | [9] | [10]
inactive: all other assays above

O=[N+]([O-])c1ccccc1
not listed: [9] | [10]
inactive: all other assays above

O=NN1CCCCCCC1
not listed: [9] | [10]
inactive: all other assays above

CCc1cccc(C)c1N(C(=O)CCl)C(C)COC (stereo unspecified)
not listed: [9] | [10]
inactive: all other assays above

CCOP(OCC)OCC
22.3 µM (active) and inactive: [1]
not listed: [5] | [9] | [10]
inactive: all other assays above

c1cc2c3c(cccc3c1)CC2
not listed: [9] | [10]
inactive: all other assays above

OCCN(CCO)CCO
not listed: [5] | [9] | [10]
inactive: all other assays above

C=CC(N)=O
not listed: [4] | [9] | [10]
inactive: all other assays above

CC1C=[C-]C=C1.[C-]#[O+].[C-]#[O+].[C-]#[O+].[Mn]
not listed: [5] | [9] | [10]
inactive: all other assays above

CC(C)OC(=O)Nc1cccc(Cl)c1
active: [7] 31.3 µM and 35.6 µM
not listed: [5] | [9] | [10]
inactive: all other assays above

OC(O)C(Cl)(Cl)Cl
inactive: [1] | [2] | [3] | [6] | [7] | [8]

c1ccc2c(c1)Oc1ccccc1O2
inactive: [1] | [2] | [3] | [5] | [6] | [8]

CON(C)C(=O)Nc1ccc(Cl)c(Cl)c1
inactive: [1] | [2] | [3] | [6] | [8]
active: [5] 24.3 µM

CN1C(=O)CN=C(c2ccccc2)c2cc(Cl)ccc21
inactive: [1] | [2] | [3] | [5] | [6] | [8]

O=Cc1cccc(Oc2ccccc2)c1
inactive: [1] | [2] | [3] | [6] | [7] | [8]

CCC12COCN1COC2
inactive: [1] | [2] | [3] | [6] | [7] | [8]

O=[N+]([O-])c1ccc([As](=O)(O)O)cc1
inactive: [1] | [2] | [3] | [6] | [7] | [8]

Nc1ccc(Oc2ccc(N)cc2)cc1
inactive and 63.3 µM (active): [7]
inactive: [1] | [2] | [3] | [6] | [8]

Cc1cc(-c2cc(C)c(N)c(C)c2)cc(C)c1N
inactive: [1] | [2] | [3] | [6] | [7] | [8]

CC(C)(C)OOC(C)(C)C
inactive: [1] | [2] | [3] | [6] | [7] | [8]

CCC[N+](=O)[O-]
26.8 µM (active) and inactive: [6]
30.3 µM (active) and inactive: [2]
inactive: [1] | [3]
34.9 µM (active) and inactive: [7]

COC(=O)NS(=O)(=O)c1ccc(N)cc1
inactive: [1] | [2] | [3] | [6] | [7] | [8]

COc1ccc2c3c1O[C@H]1[C@@H](O)C=C[C@H]4[C@@H](C2)N(C)CC[C@@]341
42.6 µM (active) and inactive: [6]
inactive: [1] | [2] | [3] | [7] | [8]

CCCCCOC(=O)c1ccccc1C(=O)OCCCCC
inactive: [1] | [2] | [3] | [6] | [7] | [8]
